In PubChem BioAssay (EPA / NIEHS):
Results filed as inconclusive are left out. The source made the active and inactive calls. How the source made its calls, unless noted: active means hit-call score of the fitted dose curve at least 0.9, where 1 is the maximum; inactive means score below 0.9.

Key:
[1] = biological target: Glucocorticoid receptor (Homo sapiens) (UniProt P04150); test: ATG_GR_TRANS: Attagene TRANS-FACTORIAL HepG2 Assay for human Glucocorticoid Receptor (GR) (AID 2282978; active means hit-call score of the fitted dose curve at least 0.9, where 1 is the maximum;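 further: activators score as hits since higher reporter transcript over DMSO is fitted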); settings: HepG2 Attagene TRANS GR reporter, mRNA transcription
Chain of Glucocorticoid receptor (Homo sapiens) (P04150 whole entry, looked up, the tested form may be a part): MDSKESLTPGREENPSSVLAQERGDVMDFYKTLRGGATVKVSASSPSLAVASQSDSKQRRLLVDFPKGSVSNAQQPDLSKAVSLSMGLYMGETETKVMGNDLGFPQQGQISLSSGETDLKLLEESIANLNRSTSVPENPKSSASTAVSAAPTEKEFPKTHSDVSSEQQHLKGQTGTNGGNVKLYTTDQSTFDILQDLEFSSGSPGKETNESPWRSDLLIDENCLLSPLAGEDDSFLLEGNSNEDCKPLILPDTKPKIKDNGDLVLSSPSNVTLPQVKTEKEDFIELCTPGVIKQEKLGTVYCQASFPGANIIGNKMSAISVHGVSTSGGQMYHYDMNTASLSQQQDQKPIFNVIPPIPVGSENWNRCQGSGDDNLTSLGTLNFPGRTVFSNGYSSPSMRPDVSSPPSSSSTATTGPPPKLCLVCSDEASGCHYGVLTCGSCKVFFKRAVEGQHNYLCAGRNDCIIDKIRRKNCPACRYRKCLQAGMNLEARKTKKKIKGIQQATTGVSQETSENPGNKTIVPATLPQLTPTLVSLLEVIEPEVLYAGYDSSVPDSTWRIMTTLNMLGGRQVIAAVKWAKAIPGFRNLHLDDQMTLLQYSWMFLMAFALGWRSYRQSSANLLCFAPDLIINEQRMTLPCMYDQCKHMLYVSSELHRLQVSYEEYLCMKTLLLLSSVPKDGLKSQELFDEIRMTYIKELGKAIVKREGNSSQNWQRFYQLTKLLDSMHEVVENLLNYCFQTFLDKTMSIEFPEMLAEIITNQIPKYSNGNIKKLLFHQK
Outline: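 Measurement of GAL4-UAS-driven reporter mRNA in human HepG2 liver cells 24 h post-dosing, using RT-PCR with fluorescent labelling and capillary electrophoresis; the transfected constructs report exogenous NR-GAL4 chimera activity, fitted upward against DMSO.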

[2] = biological target: Oxysterols receptor LXR-beta (Homo sapiens) (UniProt P55055); test: ATG_LXRb_TRANS: Attagene TRANS-FACTORIAL HepG2 Assay for human Liver X Receptor beta (LXRb) (AID 2282981; active means hit-call score of the fitted dose curve at least 0.9, where 1 is the maximum); settings: HepG2 Attagene TRANS GAL4-LXRb reporter, mRNA
Chain of Oxysterols receptor LXR-beta (Homo sapiens) (P55055 whole entry, looked up, the tested form may be a part): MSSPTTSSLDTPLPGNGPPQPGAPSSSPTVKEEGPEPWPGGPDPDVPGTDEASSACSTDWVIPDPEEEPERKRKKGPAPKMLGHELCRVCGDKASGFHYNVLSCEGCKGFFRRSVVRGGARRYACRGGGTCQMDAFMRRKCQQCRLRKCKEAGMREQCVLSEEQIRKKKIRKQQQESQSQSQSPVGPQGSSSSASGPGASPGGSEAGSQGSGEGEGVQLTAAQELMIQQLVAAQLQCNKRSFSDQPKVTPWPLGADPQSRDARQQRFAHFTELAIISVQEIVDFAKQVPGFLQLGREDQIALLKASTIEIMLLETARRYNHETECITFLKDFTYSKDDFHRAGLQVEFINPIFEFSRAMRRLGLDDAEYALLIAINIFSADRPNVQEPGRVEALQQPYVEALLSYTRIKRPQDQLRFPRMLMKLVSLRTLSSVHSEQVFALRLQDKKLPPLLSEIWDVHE
Outline: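 HepG2 cells transiently transfected with multiple reporter transcription units carrying chimeric NR-Gal4 proteins acting on GAL4-UAS reporters; compound exposure 24 h. Reporter mRNA quantified by RT-PCR, 6-FAM labelling, HpaI digestion and capillary electrophoresis; gain of signal versus DMSO.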

[3] = biological target: Hepatocyte nuclear factor 4-alpha (Homo sapiens) (UniProt P41235); test: ATG_HNF4a_TRANS: Attagene TRANS-FACTORIAL HepG2 Assay for human Hepatocyte Nuclear Factor 4 alpha (HNF4a) (AID 2282982; active means hit-call score of the fitted dose curve at least 0.9, where 1 is the maximum); settings: HepG2 HNF4a transactivation reporter, mRNA readout
Chain of Hepatocyte nuclear factor 4-alpha (Homo sapiens) (P41235 whole entry, looked up, the tested form may be a part): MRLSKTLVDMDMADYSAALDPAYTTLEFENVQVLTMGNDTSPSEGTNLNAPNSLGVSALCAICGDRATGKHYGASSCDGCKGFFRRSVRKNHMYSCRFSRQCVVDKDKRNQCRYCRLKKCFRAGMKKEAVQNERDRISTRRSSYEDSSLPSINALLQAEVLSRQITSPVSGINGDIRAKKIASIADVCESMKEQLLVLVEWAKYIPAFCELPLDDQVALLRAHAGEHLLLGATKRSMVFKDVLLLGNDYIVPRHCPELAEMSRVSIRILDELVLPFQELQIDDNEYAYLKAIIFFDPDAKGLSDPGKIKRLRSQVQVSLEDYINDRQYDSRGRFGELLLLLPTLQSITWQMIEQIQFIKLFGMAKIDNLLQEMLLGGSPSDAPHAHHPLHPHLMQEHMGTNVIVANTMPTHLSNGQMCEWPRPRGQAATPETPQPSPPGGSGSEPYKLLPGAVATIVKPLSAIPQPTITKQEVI
Outline: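 HepG2 cells transiently transfected with multiplexed GAL4-UAS reporter units responsive to chimeric NR-GAL4 proteins; compound exposure 24 h. Reporter mRNA quantified by RT-PCR, 6-FAM labelling, HpaI digestion and capillary electrophoresis; gain of signal versus DMSO baseline.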

[4] = biological target: Transcriptional activator Myb (Homo sapiens) (UniProt P10242); test: ATG_Myb_CIS: Attagene CIS-FACTORIAL HepG2 Assay for human Myeloblastosis (Myb) Proto-Oncogene Transcription Factor (AID 2282986); settings: HepG2 Attagene CIS-FACTORIAL Myb reporter transcription; actives raise or lower the signal
Chain of Transcriptional activator Myb (Homo sapiens) (P10242 whole entry, looked up): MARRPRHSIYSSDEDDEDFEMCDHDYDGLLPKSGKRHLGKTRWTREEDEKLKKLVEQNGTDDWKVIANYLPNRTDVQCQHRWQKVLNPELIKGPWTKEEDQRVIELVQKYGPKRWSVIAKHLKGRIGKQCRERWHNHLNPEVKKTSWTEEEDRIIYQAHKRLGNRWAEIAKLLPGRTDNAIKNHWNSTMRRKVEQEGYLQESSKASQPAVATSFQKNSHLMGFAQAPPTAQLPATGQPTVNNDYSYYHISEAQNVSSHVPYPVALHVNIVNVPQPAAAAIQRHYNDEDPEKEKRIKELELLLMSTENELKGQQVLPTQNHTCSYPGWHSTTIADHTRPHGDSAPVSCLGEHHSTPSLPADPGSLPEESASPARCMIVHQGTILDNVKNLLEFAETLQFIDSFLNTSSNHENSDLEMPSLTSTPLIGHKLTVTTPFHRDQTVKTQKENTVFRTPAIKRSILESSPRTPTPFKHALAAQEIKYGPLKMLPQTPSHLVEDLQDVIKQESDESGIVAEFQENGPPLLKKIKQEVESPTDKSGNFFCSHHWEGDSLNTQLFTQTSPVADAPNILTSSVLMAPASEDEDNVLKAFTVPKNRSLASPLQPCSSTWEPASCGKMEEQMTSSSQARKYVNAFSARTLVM
Outline: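 Fluorescence signals from capillary electrophoresis of RT-PCR-amplified reporter cDNA give the read-out. Cells: HepG2 transfected with multiple cis-regulated reporter units. Exposure lasts 24 hours; DMSO defines baseline for gain or loss of signal.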

[5] = biological target: Nuclear respiratory factor 1 (Homo sapiens) (UniProt Q16656); test: ATG_NRF1_CIS: Attagene CIS-FACTORIAL HepG2 Assay for human Nuclear Respiratory Factor 1 (NRF1) Orphan Gene (AID 2282987); settings: HepG2 NRF1 cis-element reporter, Attagene multiplex; actives raise or lower the signal
Chain of Nuclear respiratory factor 1 (Homo sapiens) (Q16656 whole entry, looked up): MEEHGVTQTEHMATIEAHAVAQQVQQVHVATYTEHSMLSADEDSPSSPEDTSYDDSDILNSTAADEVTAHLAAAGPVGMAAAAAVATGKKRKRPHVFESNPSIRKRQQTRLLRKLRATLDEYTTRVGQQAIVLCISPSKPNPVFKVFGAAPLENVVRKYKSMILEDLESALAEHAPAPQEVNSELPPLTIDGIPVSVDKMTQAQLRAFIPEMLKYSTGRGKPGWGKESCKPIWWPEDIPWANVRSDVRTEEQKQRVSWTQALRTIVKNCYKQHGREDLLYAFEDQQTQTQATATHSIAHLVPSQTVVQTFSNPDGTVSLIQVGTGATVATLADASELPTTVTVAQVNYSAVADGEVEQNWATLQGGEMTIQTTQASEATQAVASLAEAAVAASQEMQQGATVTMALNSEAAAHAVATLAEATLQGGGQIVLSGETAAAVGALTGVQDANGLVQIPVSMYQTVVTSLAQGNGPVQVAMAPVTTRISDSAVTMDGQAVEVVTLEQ
Outline: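 Transcriptional reporter readout, one component of a 52-endpoint multiplexed HepG2 panel. Exposure 24 h; mRNA detected via RT-PCR and fluorescent capillary electrophoresis; fitting in both directions against DMSO.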

[6] = ATG_NFI_CIS: Attagene CIS-FACTORIAL HepG2 Assay for human Nuclear Factor I (NFI) (AID 2282989); settings: HepG2 cis-regulatory reporter, NFI response element transcription; actives raise or lower the signal
Outline: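 Multiplexed cis-reporter system in human HepG2 cells reports native TF activity as reporter mRNA induction 24 h post-dose. Fragments labelled with 6-FAM, HpaI-digested and resolved by capillary electrophoresis; activity fitted both directions versus DMSO.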

[7] = biological target: Myc proto-oncogene protein (Homo sapiens) (UniProt P01106); test: ATG_Myc_CIS: Attagene CIS-FACTORIAL HepG2 Assay for human Myelocytomatosis (Myc) Proto-Oncogene Transcription Factor (AID 2282990); settings: HepG2, Attagene cis-reporter transcription factor activity; actives raise or lower the signal
Chain of Myc proto-oncogene protein (Homo sapiens) (P01106 whole entry, looked up): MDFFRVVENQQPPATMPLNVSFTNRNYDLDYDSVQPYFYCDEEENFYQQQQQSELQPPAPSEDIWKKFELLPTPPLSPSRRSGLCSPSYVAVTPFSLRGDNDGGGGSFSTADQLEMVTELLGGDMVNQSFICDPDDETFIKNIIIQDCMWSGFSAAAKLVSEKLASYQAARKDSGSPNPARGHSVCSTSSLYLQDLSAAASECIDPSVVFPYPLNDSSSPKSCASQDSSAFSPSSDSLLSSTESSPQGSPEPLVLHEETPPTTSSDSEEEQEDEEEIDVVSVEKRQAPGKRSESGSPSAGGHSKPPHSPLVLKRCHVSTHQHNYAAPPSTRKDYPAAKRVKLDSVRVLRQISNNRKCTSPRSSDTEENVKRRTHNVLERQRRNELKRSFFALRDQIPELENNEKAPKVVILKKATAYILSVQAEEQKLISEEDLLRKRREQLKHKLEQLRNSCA
Outline: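 DMSO-normalised, bidirectionally fitted reporter mRNA signal. HepG2 cells transfected with cis reporter constructs, treated 24 h; transcripts detected by RT-PCR, 6-FAM primer extension and CE.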

[8] = ATG_NF_kB_CIS: Attagene CIS-FACTORIAL HepG2 Assay for human Nuclear Factor Kappa B (NF-kB) (AID 2282991); settings: HepG2 Attagene cis-factorial NF-kB reporter mRNA; actives raise or lower the signal
Outline: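 HepG2, transient multi-reporter transfection, cis promoter elements (endogenous TFs). 24 h exposure. Total RNA → RT → PCR → 6-FAM label → HpaI → CE. Gain/loss vs DMSO.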

[9] = ATG_NRF2_ARE_CIS: Attagene CIS-FACTORIAL HepG2 Assay for human Nuclear Factor Erythroid 2 Related Factor 2 (NFR2) response to Antioxidant Response Elements (ARE) (AID 2282992); settings: HepG2 Attagene ARE/NRF2 reporter, transcription factor activity; actives raise or lower the signal;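 on AC50: reporter mRNA level measured by RT-PCR and capillary electrophoresis fluorescence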
Outline: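 HepG2 cells transiently transfected with multiplexed cis-regulated reporter transcription units measure endogenous transcription factor activity. Reporter mRNA at 24 h is quantified by RT-PCR, fluorescent labelling and capillary electrophoresis, with bidirectional fitting relative to DMSO.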

[10] = ATG_Oct_MLP_CIS: Attagene CIS-FACTORIAL HepG2 Assay for human Octamer-Binding Transcription Factor (Oct) (AID 2282993); settings: HepG2 Attagene cis-factorial Oct reporter, mRNA; actives raise or lower the signal
Outline: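 After 24 h compound exposure, transfected HepG2 cells were lysed for total RNA; reporter-specific cDNA was PCR-amplified, fluorescently labelled and sized by capillary electrophoresis. Bidirectional curve fitting used DMSO as baseline.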

[11] = biological target: Cellular tumor antigen p53 (Homo sapiens) (UniProt P04637); test: ATG_p53_CIS: Attagene CIS-FACTORIAL HepG2 Assay for human p53 Transcription Factor (AID 2282994); settings: HepG2 p53 cis-element reporter, Attagene mRNA; actives raise or lower the signal
Chain of Cellular tumor antigen p53 (Homo sapiens) (P04637 whole entry, looked up): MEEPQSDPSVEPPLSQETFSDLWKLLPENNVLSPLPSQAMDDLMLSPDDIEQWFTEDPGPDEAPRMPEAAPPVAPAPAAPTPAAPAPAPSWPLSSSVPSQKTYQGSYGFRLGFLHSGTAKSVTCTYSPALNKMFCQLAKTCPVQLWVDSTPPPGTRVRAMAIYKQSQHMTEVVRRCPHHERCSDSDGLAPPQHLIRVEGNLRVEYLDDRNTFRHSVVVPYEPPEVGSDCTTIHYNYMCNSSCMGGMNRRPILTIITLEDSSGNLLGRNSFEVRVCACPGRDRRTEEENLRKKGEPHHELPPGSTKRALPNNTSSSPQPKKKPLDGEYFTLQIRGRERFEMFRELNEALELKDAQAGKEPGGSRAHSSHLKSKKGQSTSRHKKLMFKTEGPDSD
Outline: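 HepG2 cells transiently transfected with multiplexed cis-regulated reporter transcription units read endogenous TF activity. After 24 h compound exposure, reporter mRNA was quantified by RT-PCR, fluorescent labelling, HpaI digestion and capillary electrophoresis; bidirectional fits versus DMSO baseline.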

[12] = ATG_M_32_TRANS: Attagene TRANS-FACTORIAL HepG2 Assay for M32 Transcription Factor (Internal Marker) (AID 2282984; active means hit-call score of the fitted dose curve at least 0.9, where 1 is the maximum;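 further: transcript level of a background control reporter unit measured by RT-PCR and capillary electrophoresis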); settings: HepG2 Attagene TRANS M32 internal marker reporter
Outline: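 HepG2 cells transiently transfected with multiple GAL4-UAS reporter transcription units, dosed for 24 hours; reporter mRNA quantified by RT-PCR, 6-FAM primer extension, HpaI digestion and capillary electrophoresis. Gain-of-signal fitted versus DMSO baseline; internal background-control marker.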

[13] = ATG_M_06_TRANS: Attagene TRANS-FACTORIAL HepG2 Assay for M06 Transcription Factor (Internal Marker) (AID 2282983; active means hit-call score of the fitted dose curve at least 0.9, where 1 is the maximum); settings: HepG2 Attagene TRANS M06 internal marker reporter
Outline: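 After a 24 h chemical treatment of transfected HepG2, RNA underwent DNase I treatment, reverse transcription and reporter-specific PCR; labelled, HpaI-digested products were sized by capillary electrophoresis. Signal increase relative to DMSO defined activity.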

[14] = biological target: Nuclear receptor subfamily 4 group A member 2 (Homo sapiens) (UniProt P43354); test: ATG_NURR1_TRANS: Attagene TRANS-FACTORIAL HepG2 Assay for human Nuclear Receptor Related Protein 1 (NURR1) (AID 2282985; active means hit-call score of the fitted dose curve at least 0.9, where 1 is the maximum); settings: HepG2 Attagene TRANS reporter, mRNA readout
Chain of Nuclear receptor subfamily 4 group A member 2 (Homo sapiens) (P43354 whole entry, looked up, the tested form may be a part): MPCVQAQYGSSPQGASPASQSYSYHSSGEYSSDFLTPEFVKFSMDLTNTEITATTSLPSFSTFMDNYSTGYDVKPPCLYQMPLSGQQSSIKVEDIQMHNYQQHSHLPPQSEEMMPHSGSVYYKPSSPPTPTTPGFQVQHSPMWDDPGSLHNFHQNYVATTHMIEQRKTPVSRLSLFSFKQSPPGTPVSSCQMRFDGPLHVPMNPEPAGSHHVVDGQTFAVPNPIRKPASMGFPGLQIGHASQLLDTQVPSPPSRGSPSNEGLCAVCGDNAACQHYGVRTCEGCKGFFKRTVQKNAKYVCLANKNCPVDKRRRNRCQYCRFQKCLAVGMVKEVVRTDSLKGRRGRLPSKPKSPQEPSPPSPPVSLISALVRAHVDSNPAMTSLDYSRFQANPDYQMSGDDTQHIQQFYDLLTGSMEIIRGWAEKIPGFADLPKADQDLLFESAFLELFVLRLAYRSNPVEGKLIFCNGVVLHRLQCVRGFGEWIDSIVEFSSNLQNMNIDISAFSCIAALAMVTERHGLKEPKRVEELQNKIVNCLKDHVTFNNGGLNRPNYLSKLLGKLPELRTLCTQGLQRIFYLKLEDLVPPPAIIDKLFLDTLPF
Outline: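 HepG2 cells transiently transfected with GAL4-UAS reporter units and chimeric NR-Gal4 constructs; chemical exposure 24 h. Reporter mRNA quantified by RT-PCR, fluorescent labelling and capillary electrophoresis; gain of signal fitted relative to DMSO baseline.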

[15] = biological target: Oxysterols receptor LXR-alpha (Homo sapiens) (UniProt Q13133); test: ATG_LXRa_TRANS: Attagene TRANS-FACTORIAL HepG2 Assay for human Liver X Receptor alpha (LXRa) (AID 2282980; active means hit-call score of the fitted dose curve at least 0.9, where 1 is the maximum); settings: HepG2 Attagene TRANS reporter, LXRa transactivation
Chain of Oxysterols receptor LXR-alpha (Homo sapiens) (Q13133 whole entry, looked up, the tested form may be a part): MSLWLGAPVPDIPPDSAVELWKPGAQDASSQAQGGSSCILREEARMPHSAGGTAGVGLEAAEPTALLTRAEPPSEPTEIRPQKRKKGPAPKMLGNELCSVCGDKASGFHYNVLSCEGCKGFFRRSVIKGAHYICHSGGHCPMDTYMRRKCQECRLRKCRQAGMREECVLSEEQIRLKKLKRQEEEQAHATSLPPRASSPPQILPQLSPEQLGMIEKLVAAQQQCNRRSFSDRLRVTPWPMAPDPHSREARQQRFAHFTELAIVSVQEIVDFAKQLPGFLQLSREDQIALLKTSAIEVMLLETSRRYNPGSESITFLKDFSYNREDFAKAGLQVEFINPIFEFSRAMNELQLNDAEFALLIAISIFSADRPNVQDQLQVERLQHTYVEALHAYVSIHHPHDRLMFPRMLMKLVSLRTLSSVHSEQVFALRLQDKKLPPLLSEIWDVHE
Outline: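 Read-out: reporter transcript levels by RT-PCR plus capillary electrophoresis, fluorescence intensity. Transiently transfected HepG2, exogenous NR-GAL4 chimera, GAL4-UAS reporters; 24 h compound exposure. Activity = increase over DMSO negative control.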

Measured: AC50

CCO[Si](CCCS)(OCC)OCC
inactive: [1] | [2] | [3] | [4] | [5] | [6] | [7] | [8] | [9] | [10] | [11]

COc1cc(C)cc(O)c1
inactive: [1] | [2] | [12] | [4] | [5] | [6] | [7] | [8] | [9] | [10]

O=C(O)CCCCC1CCSS1 (configuration not stated)
inactive: [1] | [2] | [3] | [13] | [14] | [4] | [5] | [6] | [7] | [8] | [10] | [11]
active: [9] 40 µM

O=C(O)CCCCCCCCCCC(=O)O
inactive: [1] | [2] | [3] | [13] | [14] | [4] | [5] | [7] | [8] | [9] | [10]

Clc1ccc(Cl)c(Cl)c1Cl
inactive: [1] | [15] | [12] | [14] | [4] | [5] | [6] | [7] | [8] | [9] | [10] | [11]

C[C@]12CC[C@H]3[C@@H](CCC4=CC(=O)CC[C@@]43C)[C@@H]1CC[C@@H]2C(=O)CO
active: [1] 6.33 µM | [11] 42.5 µM
inactive: [2] | [13] | [12] | [14] | [4] | [5] | [7] | [8] | [9] | [10]

Cc1cccc(Nc2ccccc2C(=O)O)c1C
inactive: [1] | [2] | [3] | [13] | [12] | [14] | [4] | [5] | [6] | [7] | [10]
active: [9] 100 µM

O=c1cc(-c2ccccc2)oc2cc(O)cc(O)c12
active: [8] 12.4 µM | [9] 2.2 µM | [11] 3.66 µM
inactive: [1] | [15] | [13] | [12] | [4] | [5] | [6] | [7] | [10]

CC1(C)[C@H](C(=O)OCc2cccc(Oc3ccccc3)c2)[C@@H]1C=C(Cl)Cl
inactive: [1] | [2] | [3] | [13] | [12] | [4] | [5] | [6] | [7] | [9] | [10] | [11]

COc1ccc(Nc2ccccc2)c(C)c1
inactive: [1] | [2] | [13] | [12] | [4] | [5] | [6] | [7] | [10] | [11]
active: [8] 151 µM | [9] 79.9 µM
